Gal4-VP16 FLuc – VP16 counterscreen qHTS for inhibitors of ROR gamma transcriptional activity | hit rate 3.5% among 310,000 | Potency, µM (top dose mostly 53.6 µM), most hits filed as inhibitors | Drosophila S2 Gal4-VP16 UAS-luciferase, luminescence, 20 h;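 note: Gal4-VP16 expression switched on by copper sulfate through the metallothionein promoter; nearly all actives have a fitted effect of over 50% in size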
RORgamma inh – qHTS for inhibitors of ROR gamma transcriptional activity. Drosophila S2 Gal4-RORgamma UAS-luciferase reporter, 20 h. hit rate 5.4% among 310,000. Potency, µM (highest dose often 53.6 µM), hits mostly inhibitors. Nuclear receptor ROR-gamma (Mus musculus), P51450. AID 2551, 2010; note: nearly all actives have a fitted effect of over 60% in size
Target sequence (P51450 whole entry, looked up, the tested form may be a part): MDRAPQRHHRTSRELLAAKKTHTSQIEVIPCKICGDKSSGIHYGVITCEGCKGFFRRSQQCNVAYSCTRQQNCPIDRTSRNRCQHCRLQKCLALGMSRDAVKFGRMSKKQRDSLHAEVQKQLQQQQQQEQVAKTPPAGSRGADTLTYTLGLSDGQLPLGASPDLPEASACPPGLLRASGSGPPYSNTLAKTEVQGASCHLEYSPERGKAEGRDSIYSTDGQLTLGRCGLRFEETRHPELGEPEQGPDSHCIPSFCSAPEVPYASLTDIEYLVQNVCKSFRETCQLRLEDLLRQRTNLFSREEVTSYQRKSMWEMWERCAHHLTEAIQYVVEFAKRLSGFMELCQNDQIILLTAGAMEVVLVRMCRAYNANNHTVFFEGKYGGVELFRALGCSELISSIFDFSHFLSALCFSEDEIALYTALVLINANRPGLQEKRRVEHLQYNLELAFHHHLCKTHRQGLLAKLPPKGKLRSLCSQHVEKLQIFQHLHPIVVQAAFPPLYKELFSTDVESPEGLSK
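Read-out: Photinus luciferase luminescence; inhibitors lower reporter signal. Insect Schneider cells with Gal4-ROR gamma fusion under metallothionein promoter, UAS reporter; 700 uM final copper sulfate induction, 20 hr, ambient temperature.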
Giardia kill – Small Molecules that selectively kill Giardia lamblia: qHTS. AID 540267, 2011. hit rate 0.15% among 340,000. activity change, % at 7.66 µM, hits read low. Giardia lamblia trophozoite viability; in the data active = activity change below about -80%; inconclusive = between about -30% and that limit;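 note: parasites exposed to compound for two days anaerobically before the ATP read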
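Media and compound were dispensed first, then trophozoites at 100 cells/well; plates sat 48 hrs at 37 deg C without oxygen before ATP luminescence reagent was added and read after 15-30 min at room temperature.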
ELG1 repair inh – qHTS screen for small molecules that inhibit ELG1-dependent DNA repair in human embryonic kidney (HEK293T) cells expressing luciferase-tagged ELG1. hit rate 2.3% among 330,000. HEK293T ELG1-luciferase reporter, luminescence, 16 h; DNA damage induced by 5-fluorouridine. Potency, µM (doses to about 46.1 µM), most hits filed as inhibitors. AID 504467, 2011; note: nearly all actives have a fitted effect of over 55% in size
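5-Fluorouridine DNA damage + compound/DMSO, 2,000 cells/well, 16 h, 37 °C/5% CO2. ONE-Glo, 30 min RT, luminescence. Readout = decrease in reporter signal.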
p53 reactivator – qHTS assay for re-activators of p53 using a Luc reporter. H1299 p53-A138V BP100-luciferase reporter, luminescence, 24 h. AID 504706, 2011. hit rate 0.063% among 320,000. Potency, µM (titrated, usually from 92.2 µM), actives largely listed as activators; note: nearly all actives have a fitted effect of over 45% in size
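H1299 (p53-null), stable ts p53-A138V + BP100-Luc; 1000 cells/well, Opti-MEM/10% FBS; cpd 4 pt, 1:5; 24 h, 37 deg C, 5% CO2; detection reagent 10 min RT; luminescence.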
BRCA1 expr up – qHTS Assay to Identify Small Molecule Activators of BRCA1 Expression. MCF7-BRCA1-FFLuc reporter, luminescence, 48 h; response scale: scaled: vehicle 0%, 10 µM genistein 100%. hit rate 1.1% among 380,000. Potency, µM (doses to about 46.1 µM), usual class: activators; note: nearly all actives have a fitted effect of over 80% in size
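Quantitative HTS in MCF7 cells stably reporting BRCA1 expression via firefly luciferase. Compound treatment lasts 48 h at 37 °C in phenol-red free MEM. Activation is expressed relative to genistein at 10 microM and DMSO.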
Of the large screens only hits and unclear results are named; the others gave an inactive call. Most compounds without a hit are left out; they make up all but 7.6% or so of the library. Unless noted, calls come from the whole dose curve; as a rule, active = well fitted curve in the direction sought with a large enough effect; inconclusive = small, poorly fitted or top-dose-only effect, or another doubt; inactive = no such curve, though single readings can be large; an effect the other way counts as inactive or inconclusive.

Clc1ccccc1-c1ccc2ncnc(NCc3ccc4c(c3)OCO4)c2c1	ELG1 repair inh inconclusive (no result: Gal4-VP16 FLuc, RORgamma inh)
Cn1c(=O)oc2cc(S(=O)(=O)Nc3ccccc3O)ccc21	none (no result: p53 reactivator)
CCn1cc([N+](=O)[O-])c(C(=O)Nc2ccc3c(c2)OCCO3)n1	RORgamma inh inconclusive, ELG1 repair inh inconclusive, BRCA1 expr up 5.01µM
CC(C)CC(=O)NCc1ccc2[nH]c3c(c2c1)CCCC3	none
CCCCC(=O)Nc1cccc(-c2nc3ncccc3o2)c1	none
C[C@@]12C(=O)N(c3cccc(Cl)c3)C(=O)N1[C@@H]1c3ccccc3OC[C@@H]1[C@H]2c1ccccc1	Giardia kill inconclusive (no result: Gal4-VP16 FLuc, RORgamma inh)
C=CCNC(=S)N/N=C(\C)c1ccc(OC)cc1	Gal4-VP16 FLuc 1.12µM, RORgamma inh 0.708µM, ELG1 repair inh inconclusive, p53 reactivator inconclusive
COc1cc(/C=C/C(=O)OCC(=O)Nc2cc(S(=O)(=O)N3CCOCC3)ccc2Cl)cc(OC)c1OC	ELG1 repair inh 18µM (no result: Gal4-VP16 FLuc, RORgamma inh)
CCOC(=O)c1sc2nc(CC(=O)OC)nc(N3CCN(c4ccccn4)CC3)c2c1C	RORgamma inh inconclusive, ELG1 repair inh 9.2µM
Cc1cc(C)c2nc(NC(=O)c3ccc(S(=O)(=O)N4CCC(C)CC4)cc3)sc2c1	none (no result: Gal4-VP16 FLuc, RORgamma inh, Giardia kill, ELG1 repair inh, p53 reactivator)
Cc1ccc(CN2C(=O)CCC2C(=O)NCCc2ccccc2)cc1 (configuration not stated)	none
Cn1c(=O)c2c(ncn2CC(=O)Nc2cc(S(=O)(=O)N3CCCCC3)ccc2Cl)n(C)c1=O	ELG1 repair inh inconclusive (no result: Gal4-VP16 FLuc, RORgamma inh)
COc1ccc(C(=O)Nc2cnc3ccccn3c2=O)cc1	ELG1 repair inh inconclusive, BRCA1 expr up 4.5µM
COC(=O)C(Cc1c[nH]c2ccccc12)NC(=O)c1cncc(Br)c1 (configuration not stated)	RORgamma inh inconclusive
CC(OC(=O)CCc1nc2ccccc2c(=O)[nH]1)C(=O)Nc1ccc2c(c1)OCO2 (configuration not stated)	none
COc1ccc(OC)c(C(C)NC(=S)NC2CCCCC2)c1 (configuration not stated)	Gal4-VP16 FLuc 3.98µM, RORgamma inh 3.98µM
Cc1ccccc1C(=O)NCC(=O)NNC(=S)NC(=O)c1ccccc1C	Gal4-VP16 FLuc inconclusive, RORgamma inh 5.6µM
COc1cccc(-c2nnc(NC(=O)c3ccc(S(=O)(=O)N4CC(C)OC(C)C4)cc3)o2)c1 (configuration not stated)	Gal4-VP16 FLuc 1µM, RORgamma inh 0.56µM, ELG1 repair inh 2.6µM
CNc1nc(NC)nc(NNC(=O)c2ccccc2)n1	none (no result: Gal4-VP16 FLuc, RORgamma inh, ELG1 repair inh, p53 reactivator)
CCCC(=O)NC(=S)Nc1ccccc1N1CCOCC1	Gal4-VP16 FLuc inconclusive, RORgamma inh 11µM
COc1ccc(/C=C/C(=O)Nc2cc(S(=O)(=O)N3CCOCC3)ccc2N2CCCC2)cc1OC	none
CC(=O)Nc1ccc(C(=O)CCl)cc1	Gal4-VP16 FLuc inconclusive, RORgamma inh 4.5µM
CNC(=S)N/N=C/c1cc(C)n(-c2ccc(Cl)c(Cl)c2)c1C	Gal4-VP16 FLuc 4.5µM, RORgamma inh 0.79µM, ELG1 repair inh inconclusive
O=C(Nc1ccccc1)c1cccc(S(=O)(=O)Oc2ccc([N+](=O)[O-])cc2)c1	RORgamma inh inconclusive
Cc1cccc(/C=N/n2c(-c3ccccc3)n[nH]c2=S)c1O	Gal4-VP16 FLuc inconclusive (no result: p53 reactivator)
Cc1cnc(NC(=O)CSc2nnc(COc3ccccc3)o2)s1	none
